Each structure is given as a SMILES string. Inconclusive results are not listed. A call without a number means that no potency is given here. Unmarked numbers belong to inactive results. The source made the active and inactive calls. Calls follow the shape of the full dose curve.

The nature of this assay: Cytotoxicity counterscreen for inhibitors of SARS-CoV-2 cell entry (AID 1645845). Also: nearly all actives have a fitted effect of over 50% in size. As to activity change, negative = cytotoxicity: series mostly up to about 57 µM. The gist of the method: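 HEK293-ACE2 cells (Expi293F stably expressing human ACE2) seeded overnight, then compound for 1 h plus 48 h at 37C. Viability as ATP content by luminescence; normalized to wells with cells and media-only wells.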
A general note: The purpose of a counterscreen is to sort out artefacts and off-target activity.

With `Cc1cccc(C)c1NC(=O)c1cc(S(N)(=O)=O)c(Cl)cc1O`, the Potency result was “inactive”.

With `O=C(O)c1ccccc1Nc1cccc(C(F)(F)F)c1`, the Potency result was “inactive”.

For `CC(=O)OCC(COC(C)=O)OC(C)=O`, the Potency result is “inactive”.

As for `NC(=O)NC1N=C([O][Al])NC1=O` (configuration not stated), the Potency entry was “inactive”.

Regarding `CO[C@H]1C[C@@H]2CC[C@@H](C)[C@@](O)(O2)C(=O)C(=O)N2CCCC[C@@H]2C(=O)O[C@H]([C@@H](C)C[C@@H]2CC[C@H](O)[C@H](OC)C2)CC(=O)[C@H](C)C=C(C)[C@@H](O)[C@@H](OC)C(=O)[C@H](C)C[C@H](C)C=CC=CC=C1C`, the Potency result is “inactive”.

On to `O=C(NCC(O)CO)c1c(I)c(C(=O)NCC(O)CO)c(I)c(N(CCO)C(=O)CO)c1I` (configuration not stated), for which the Potency result is “inactive”.

As to `NCCNCCNCCNCCN`, the outcome was “inactive [at 11.3 µM]”.

For `CC(=O)OCC[N+](C)(C)C`, the Potency result is “inactive”.

As for `NC(N)=NC(=O)Cc1c(Cl)cccc1Cl`, the Potency entry is “inactive”.

Regarding `CC(CC(C#N)(c1ccccc1)C(C)C)N(C)C` (configuration not stated), the Potency entry is “inactive”.

In the case of `CCN1CCC[C@H]1CNC(=O)c1cc(S(N)(=O)=O)ccc1OC`, the Potency result is “inactive”.

Take `CN(C)CCOC(=O)COc1ccc(Cl)cc1`: the Potency result was “inactive”.

With `O=C(O)[C@H](O)c1ccccc1`, the Potency entry is “inactive”.

`CCCC(=O)O[C@]1(C(=O)COC(=O)CC)CC[C@H]2[C@@H]3CCC4=CC(=O)CC[C@]4(C)[C@H]3[C@@H](O)C[C@@]21C`: the Potency entry is “inactive”.

In the case of `COc1ccc(C(=O)c2ccccc2)c(O)c1`, the Potency entry is “inactive”.

Turning to `CC(C)CN(C[C@@H](O)[C@H](Cc1ccccc1)NC(=O)O[C@H]1CO[C@H]2OCC[C@H]21)S(=O)(=O)c1ccc(N)cc1`, the Potency result was “inactive”.

Consider `CC(=O)CC(c1ccccc1)c1c(O)c2ccccc2oc1=O` (configuration not stated), for which the Potency result was “inactive”.

With `C[C@](N)(Cc1ccc(O)cc1)C(=O)O`, the outcome is “inactive [at 5.25 µM]”.

Regarding `Cn1nnc2c(C(N)=O)ncn2c1=O`, the Potency result was “inactive”.

As to `CC1(C)O[C@@H]2C[C@H]3[C@@H]4C[C@H](F)C5=CC(=O)C=C[C@]5(C)[C@@]4(F)[C@@H](O)C[C@]3(C)[C@]2(C(=O)CO)O1`, the Potency result is “inactive”.

For `NC(=O)c1ccccc1O`, the Potency result was “inactive”.

As to `CN1C(=O)OC(C)(C)C1=O`, the Potency entry is “inactive”.

For `NCC[C@H](O)C(=O)N[C@@H]1C[C@H](N)[C@@H](O[C@H]2O[C@H](CN)[C@@H](O)[C@H](O)[C@@H]2O)[C@H](O)[C@@H]1O[C@H]1O[C@H](CO)[C@@H](O)[C@H](N)[C@@H]1O`, the outcome is “inactive [at 0.702 µM]”.

With `CCN1CC(CCN2CCOCC2)C(c2ccccc2)(c2ccccc2)C1=O` (configuration not stated), the Potency entry was “inactive”.

`CC(=O)Oc1cccc(O)c1`: the Potency result was “inactive”.

Take `CC(C)(Sc1cc(C(C)(C)C)c(O)c(C(C)(C)C)c1)Sc1cc(C(C)(C)C)c(O)c(C(C)(C)C)c1`: the Potency result was “inactive”.

For `CC[C@H](C)C(=O)O[C@H]1C[C@H](O)C=C2C=C[C@H](C)[C@H](CC[C@@H](O)C[C@@H](O)CC(=O)O)[C@H]21`, the Potency result was “inactive”.

For `CCCC(=O)OCOC(=O)C1=C(C)NC(C)=C(C(=O)OC)C1c1cccc(Cl)c1Cl` (configuration not stated), the Potency result was “inactive”.

Regarding `Nc1ccc(S(=O)(=O)Nc2ccccn2)cc1`, the Potency result was “inactive”.

Turning to `Cc1cc2c(cc1S(N)(=O)=O)S(=O)(=O)CCC2`, the Potency result was “inactive”.

On to `Cc1ccccc1OCC(O)CO` (configuration not stated), for which the Potency result is “inactive”.

Take `O=C(O)Cc1cccc(-c2cc(CCCCCCc3ccc(O[C@H]4O[C@H](CO)[C@@H](O)[C@H](O)[C@@H]4O)c(-c4cccc(CC(=O)O)c4)c3)ccc2O[C@H]2O[C@H](CO)[C@@H](O)[C@H](O)[C@@H]2O)c1`: the activity change, negative = cytotoxicity is 4.02% [at 0.702 µM].

Consider `CN=C(NC#N)NCCSCc1nc[nH]c1C`, for which the Potency result is “inactive”.

For the molecule `CC(=O)OCC(=O)[C@@]1(O)CC[C@H]2[C@@H]3CCC4=CC(=O)C=C[C@]4(C)[C@@]3(F)[C@@H](O)C[C@@]21C`, the Potency entry was “inactive”.

In the case of `CC1(C)O[C@@H]2C[C@H]3[C@@H]4CCC5=CC(=O)C=C[C@]5(C)[C@@H]4[C@@H](O)C[C@]3(C)[C@]2(C(=O)CO)O1`, the Potency result was “inactive”.

In the case of `C[C@@H]1O[C@@H]1P(=O)(O)O`, the Potency entry was “inactive”.

For `N[C@@H](CCC(=O)N[C@@H](CS)C(=O)NCC(=O)O)C(=O)O`, the Potency entry was “inactive”.

As to `CC1CC(OC(=O)c2ccccc2O)CC(C)(C)C1` (configuration not stated), the Potency result was “inactive”.

Regarding `CCCc1nn(C)c2c(=O)[nH]c(-c3cc(S(=O)(=O)N4CCN(C)CC4)ccc3OCC)nc12`, the Potency entry was “inactive”.

Take `NC(CS)C(=O)O` (configuration not stated): the Potency entry is “inactive”.

Regarding `COc1ccc2[nH]cc(CCNC(C)=O)c2c1`, the Potency result was “inactive”.

For `CC(=O)OCC(=O)[C@@]1(O)CC[C@H]2[C@@H]3CCC4=CC(=O)CC[C@]4(C)[C@H]3C(=O)C[C@@]21C`, the Potency result is “inactive”.

These data come from PubChem BioAssay (NCATS).
